Assay [1] can be described thus: binders of probe aFSTL3 on microarray, primary screen, stem cell growth factor project, biochemical, small-molecule microarray, fluorescence 635/667 (AID 1064).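 Further: measures binding of the biotinylated anti-FSTL3 antibody to printed compounds.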 As to conditions: higher = more signal.
Assay [2] is described as follows: binders from COS7 lysate, DM2A8 probe, primary screen, torsin A project, cell lysate, small-molecule microarray, fluorescence 635/667 (AID 1065). The conditions noted are these: higher = more signal, COS7 lysate expressing mutant human TOR1A.
Assay [3] can be described thus: binders of probe aFGF2 on microarray, primary screen, stem cell growth factor project, biochemical, small-molecule microarray, fluorescence 635/667 (AID 1067).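 Further: measures binding of biotinylated aFGF2 protein to printed compounds on slides; z-score merges feature fluorescence and signal-to-noise across triplicate slides.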 The conditions noted are these: higher = more signal.
Assay [4] in a line: binders of probe aFGF10 on microarray, primary screen, stem cell growth factor project, biochemical, small-molecule microarray, fluorescence 635/667 (AID 1071).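 Further: score merges 667 nm spot intensity and signal to noise from triplicate slides.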 The conditions noted are these: higher = more signal.
Assay [5] deals with Neurogenic locus notch homolog protein 2 (Homo sapiens) (UniProt Q04721). The assay can be described thus: Notch2 binders on small-molecule microarrays, primary screen, biochemical, small-molecule microarray, 635 nm fluorescence, stem cell growth factors (AID 1073). As to conditions: Notch2 binding, higher = more signal.
Neurogenic locus notch homolog protein 2 (Homo sapiens), sequence (Q04721 whole entry, looked up, canonical isoform): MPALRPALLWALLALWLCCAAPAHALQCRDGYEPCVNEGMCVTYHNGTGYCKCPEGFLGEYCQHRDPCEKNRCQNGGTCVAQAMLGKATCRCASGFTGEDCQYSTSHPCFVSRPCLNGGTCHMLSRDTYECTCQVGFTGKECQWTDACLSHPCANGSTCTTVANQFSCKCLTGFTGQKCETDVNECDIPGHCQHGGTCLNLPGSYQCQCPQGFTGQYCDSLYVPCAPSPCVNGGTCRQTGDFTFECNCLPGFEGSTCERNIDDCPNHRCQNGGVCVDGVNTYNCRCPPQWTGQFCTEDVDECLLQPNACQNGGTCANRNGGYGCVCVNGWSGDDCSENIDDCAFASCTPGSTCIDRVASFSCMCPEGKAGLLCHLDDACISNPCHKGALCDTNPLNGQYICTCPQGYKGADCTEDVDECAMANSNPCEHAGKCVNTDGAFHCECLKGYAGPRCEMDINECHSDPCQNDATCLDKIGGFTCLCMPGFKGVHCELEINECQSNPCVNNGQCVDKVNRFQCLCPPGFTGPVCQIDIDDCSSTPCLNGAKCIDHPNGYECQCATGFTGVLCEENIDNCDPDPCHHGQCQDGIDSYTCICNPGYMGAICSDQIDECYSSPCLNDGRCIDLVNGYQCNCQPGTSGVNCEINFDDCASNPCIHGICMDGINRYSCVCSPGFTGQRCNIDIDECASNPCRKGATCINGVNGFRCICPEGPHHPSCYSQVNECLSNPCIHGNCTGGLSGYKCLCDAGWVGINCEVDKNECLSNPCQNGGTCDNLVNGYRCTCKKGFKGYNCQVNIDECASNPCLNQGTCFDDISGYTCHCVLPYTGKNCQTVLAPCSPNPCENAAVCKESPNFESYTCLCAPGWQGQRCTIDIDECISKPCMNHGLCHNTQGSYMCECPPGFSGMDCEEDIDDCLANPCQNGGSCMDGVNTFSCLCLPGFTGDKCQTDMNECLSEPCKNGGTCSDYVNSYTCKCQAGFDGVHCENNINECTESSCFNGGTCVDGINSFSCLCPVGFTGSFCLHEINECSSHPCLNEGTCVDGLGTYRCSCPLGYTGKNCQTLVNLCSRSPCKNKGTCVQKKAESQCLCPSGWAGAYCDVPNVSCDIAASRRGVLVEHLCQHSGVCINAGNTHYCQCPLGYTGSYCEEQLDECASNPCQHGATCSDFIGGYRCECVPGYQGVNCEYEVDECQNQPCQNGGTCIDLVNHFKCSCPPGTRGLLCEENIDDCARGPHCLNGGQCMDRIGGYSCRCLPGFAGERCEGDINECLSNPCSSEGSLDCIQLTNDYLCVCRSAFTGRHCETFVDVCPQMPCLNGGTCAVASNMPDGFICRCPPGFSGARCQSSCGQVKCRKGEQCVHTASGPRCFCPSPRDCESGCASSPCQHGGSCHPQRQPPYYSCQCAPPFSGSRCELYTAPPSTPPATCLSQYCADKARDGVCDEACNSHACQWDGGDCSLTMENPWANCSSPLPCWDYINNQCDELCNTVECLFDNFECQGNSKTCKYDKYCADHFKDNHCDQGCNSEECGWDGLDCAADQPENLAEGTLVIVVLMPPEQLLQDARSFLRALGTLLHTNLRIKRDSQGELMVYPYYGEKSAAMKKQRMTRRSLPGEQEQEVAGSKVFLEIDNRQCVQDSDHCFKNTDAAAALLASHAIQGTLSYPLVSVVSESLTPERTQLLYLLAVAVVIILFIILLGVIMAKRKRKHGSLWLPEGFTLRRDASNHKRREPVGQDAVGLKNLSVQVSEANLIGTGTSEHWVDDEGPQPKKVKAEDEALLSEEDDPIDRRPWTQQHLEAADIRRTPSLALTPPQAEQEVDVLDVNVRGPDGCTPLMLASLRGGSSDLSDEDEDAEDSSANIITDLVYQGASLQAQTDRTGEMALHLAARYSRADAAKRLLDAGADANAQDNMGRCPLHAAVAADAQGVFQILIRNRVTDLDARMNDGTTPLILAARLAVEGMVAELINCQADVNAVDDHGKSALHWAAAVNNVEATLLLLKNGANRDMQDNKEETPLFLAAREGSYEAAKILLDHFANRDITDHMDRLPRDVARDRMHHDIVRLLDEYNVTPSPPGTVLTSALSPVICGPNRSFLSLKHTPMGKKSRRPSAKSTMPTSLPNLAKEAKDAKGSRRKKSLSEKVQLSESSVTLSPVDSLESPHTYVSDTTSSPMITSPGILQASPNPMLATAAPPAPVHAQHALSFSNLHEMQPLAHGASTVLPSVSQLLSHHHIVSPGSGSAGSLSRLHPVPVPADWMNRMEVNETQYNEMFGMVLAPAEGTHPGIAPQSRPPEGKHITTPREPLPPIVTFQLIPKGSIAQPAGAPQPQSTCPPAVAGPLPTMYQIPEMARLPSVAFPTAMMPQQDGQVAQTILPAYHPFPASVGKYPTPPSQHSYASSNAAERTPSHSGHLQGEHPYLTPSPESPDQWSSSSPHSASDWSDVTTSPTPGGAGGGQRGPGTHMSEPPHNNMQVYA
For assay [6], the target named is Pro-neuregulin-1, membrane-bound isoform (Homo sapiens) (UniProt Q02297). The assay can be described thus: NRG1 binders on small-molecule microarrays, primary screen, psychiatric disease protein project, biochemical, small-molecule microarray, fluorescence 635/667 (AID 1075).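 Further: score combines 667 nm spot fluorescence with signal to noise.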 As to conditions: NRG1 binding, 635 nm fluorescence, higher = more signal.
Pro-neuregulin-1, membrane-bound isoform (Homo sapiens), sequence (Q02297 whole entry, looked up, the tested form may be a part, canonical isoform): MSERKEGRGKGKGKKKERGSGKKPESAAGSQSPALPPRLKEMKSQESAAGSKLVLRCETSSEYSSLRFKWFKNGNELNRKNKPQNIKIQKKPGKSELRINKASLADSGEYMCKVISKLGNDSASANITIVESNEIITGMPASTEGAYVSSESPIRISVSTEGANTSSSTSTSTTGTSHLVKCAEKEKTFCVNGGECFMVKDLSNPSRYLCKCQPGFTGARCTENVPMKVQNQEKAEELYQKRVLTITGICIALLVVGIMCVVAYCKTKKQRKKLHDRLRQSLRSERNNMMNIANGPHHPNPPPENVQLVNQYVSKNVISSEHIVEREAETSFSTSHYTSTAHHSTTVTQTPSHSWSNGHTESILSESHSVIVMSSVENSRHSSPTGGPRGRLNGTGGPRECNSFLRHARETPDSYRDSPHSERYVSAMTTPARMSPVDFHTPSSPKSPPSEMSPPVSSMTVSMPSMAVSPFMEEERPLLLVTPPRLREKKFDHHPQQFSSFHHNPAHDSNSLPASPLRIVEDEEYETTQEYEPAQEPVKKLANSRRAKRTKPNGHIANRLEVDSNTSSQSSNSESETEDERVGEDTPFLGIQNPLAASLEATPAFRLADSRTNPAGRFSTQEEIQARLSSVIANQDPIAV
Assay [7] concerns Neuregulin-1 EGF-like domain. The assay can be described thus: binders of neuregulin-1 EGF-like domain, primary screen, biochemical, small-molecule microarray, 635 nm fluorescence (AID 1081).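 Further: binding of the protein to compounds printed on small-molecule microarray slides.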 The conditions noted are these: small-molecule microarray binding, higher = more signal.
A short description of assay [8]: FRG1 promoter luciferase signal modulators, primary screen, FRG1 inhibition for FSHD, cell-based, C2C12 myotubes, firefly/Renilla luciferase, luminescence (AID 1084). As to conditions: higher = more signal, called active from +8 up or from −8 down.
The nature of assay [9]: binders of probe aFST on microarray, primary screen, stem cell growth factor project, biochemical, small-molecule microarray, fluorescence 635/667 (AID 1086).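 Further: score merges 667 nm fluorescence with signal-to-noise of each printed compound spot.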 The conditions noted are these: higher = more signal.
Assay [10] in a line: binders of probe aHhip on microarray, primary screen, stem cell growth factor project, biochemical, small-molecule microarray, fluorescence 635/667 (AID 1087).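 Further: score merges spot fluorescence at 667nm with spot signal to noise ratio.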 The conditions noted are these: higher = more signal.

The source made the active and inactive calls.

For the molecule `CON=C(C)CCC(=O)OC[C@H]1O[C@H](c2ccccc2)C=C[C@@H]1Oc1ccc(OC)cc1`, the composite z-score in [1] was -0.0269; in assay [2] it was 0.0837; in assay [3], -0.0504; in [4], 0.111; in [5] it was -0.272; in assay [6], -0.351. The figures for the composite z-score in assay [7], in [9] and in assay [10] were -0.0622, 0.308 and -0.131, respectively. In assay [8], the z-score was 1.89 (inactive).
With `CCc1cc2c(nc1CC)CCN(CCC(C)=NO[C@H](C)c1cn([C@@H]3COC[C@H]3O)nn1)C2`, the composite z-score is -0.141 in assay [1]; -0.0699 in [2]; -0.0015 in assay [3]; 0.0444 in [4]; 0.199 in assay [5]; -0.174 in assay [6]. Moreover, the composite z-score was -0.365 in assay [7], 0.224 in [9] and -0.0994 in assay [10]. Besides, the z-score in assay [8] was -0.0345 (inactive).
As for `COC(=O)[C@H](C)NC(=O)CCC1CC(OC(=O)NCCc2ccc(F)cc2)CC2(CCCC(COC(=O)NCCC(C)C)O2)O1` (stereo not given in full), the composite z-score in assay [1] was -0.279; in [2], -0.0132; in assay [3], -0.0407; in assay [4], 1.11; in assay [5], 0.824; in [6], 1.26. In addition, the composite z-score in assay [7] was 0.888; in assay [9], 0.281; in assay [10], -0.13. In [8], the z-score was 0.033 (inactive).
As for `C[C@H]1CC[C@H]2C(=O)O[C@H](COc3ccc(C(C)(C)C)cc3)CN2[C@@H]1c1ccc(Br)cc1`, the composite z-score is -0.135 in assay [1]; 0.169 in assay [2]; -0.053 in assay [3]; -0.0634 in assay [4]; -0.0332 in assay [5]; 0.724 in [6]. Moreover, the composite z-score in [7] is -0.536; in assay [9] it was 0.125; in assay [10], -0.371. For the same molecule, in [8], the z-score is -0.0935 (inactive).
Consider `COC(=O)[C@@H]1CC[C@H](C)[C@@H](c2ccc(C)cc2)N1C(=O)c1ccc(C=NO[C@H](C)c2cn([C@@H]3COC[C@H]3O)nn2)cc1`, for which the composite z-score in [1] was -0.591; in assay [2], -0.314; in assay [3], -0.0459; in assay [4] it was 0.515; in assay [5], 1.14; in assay [6], 0.122. The composite z-score was 0.972 in [7], 0.165 in assay [9] and -0.124 in assay [10]. In addition, the z-score in assay [8] was 0.191 (inactive).
For `CCC(=O)[C@@]1(O)C(=O)N2C(=C3C(=O)OCC[C@@H]31)N(Cc1ccccc1)C(C)=C(C(=O)OC)[C@H]2c1ccccc1`, the composite z-score in [1] was -0.268; in [2], 0.364; in assay [3], -0.167; in assay [4], 0.342; in [5], 0.355; in [6], -0.13. For the same molecule, the composite z-score in [7] turned out to be 0.0811; in [9], 0.179; in assay [10], 0.176. The z-score in assay [8] was 0.105 (inactive).
Turning to `O=C1C[C@@H](O)[C@@H](O)[C@@H]2[C@@H]3C(=O)N(c4cccc(Oc5ccccc5)c4)C(=O)[C@@H]3CC[C@H]12`, the composite z-score in assay [1] was -0.499; in [2], 0.247; in assay [3], -0.0985; in [4] it was 0.206; in assay [5], 0.484; in assay [6], 0.241. Besides, the composite z-score in assay [7] was 0.413; in assay [9], 0.167; in assay [10] it was -0.153. Moreover, the z-score in [8] was -0.0447 (inactive).
As to `COc1ccc(O[C@H]2C=C[C@@H](c3ccccc3)O[C@@H]2CON=CC[C@@H]2C=C[C@H](OC(C)=O)[C@@H](COC(C)=O)O2)cc1`, the composite z-score in [1] is -0.142; in assay [2] it was 0.0191; in assay [3], -0.0667; in [4], 0.138; in assay [5] it was -0.265; in [6], -0.364. Moreover, the values for the composite z-score in assay [7], in assay [9] and in assay [10] were -0.216, 0.388 and -0.0994, respectively. Also, the z-score in [8] was 1.01 (inactive).
As for `C[C@@H]1C=CCC(=O)OC[C@H]2O[C@@H](C=C[C@@H]2O)[C@H](C)C=CCC(=O)OC1`, the composite z-score in assay [1] was -0.711; in assay [2] it was 2.13; in assay [3] it was -0.175; in [4] it was -0.32; in assay [5], -0.302; in [6], -1.03. In addition, the composite z-score in assay [7] was 0.765; in [9], -0.291; in assay [10] it was 0.28. Besides, the z-score in assay [8] was -1.28 (inactive).
On to `CCOC(=O)[C@H](CC(C)C)NC(=O)CCC1CC(OC(=O)NCc2cccc3ccccc23)CC2(CCCC(COC(=O)NCCOc3ccccc3)O2)O1` (stereo not given in full), for which the composite z-score in [1] is -0.646; in assay [2] it was 0.374; in assay [3], -0.016; in assay [4], 0.273; in assay [5] it was 1.2; in assay [6], 0.647. The composite z-score in assay [7] stood at 1.01; in [9], 0.0697; in [10] it was 0.224. Further, the z-score in assay [8] is 1.67 (inactive).
`COc1ccc(COC(=O)NN=C2C[C@@H](O)[C@@H](O)[C@@H]3[C@@H]4C(=O)N(c5cccc(Oc6ccccc6)c5)C(=O)[C@@H]4CC[C@@H]23)cc1`: the composite z-score in assay [1] is 0.809; in [2], -0.107; in assay [3] it was -0.0363; in assay [4], -0.135; in [5] it was -0.423; in assay [6], -0.0521. Also, the composite z-score was -0.265 in assay [7], 0.88 in [9] and 0.262 in assay [10]. Further, in assay [8], the z-score was 0.331 (inactive).
With `CC(=O)OC[C@H]1O[C@H](CC=NO[C@H](C)c2cn([C@H](CO)Cc3ccccc3)nn2)C=C[C@@H]1OC(C)=O`, the composite z-score in [1] was -0.789; in assay [2], 0.379; in [3], -0.087; in assay [4], 0.541; in [5] it was 0.911; in assay [6], 1.33. Further, the composite z-score in assay [7] is 0.711; in assay [9], 0.246; in assay [10], -0.201. In [8], the z-score is 0.235 (inactive).
As for `CCOC(=O)NN=C1C[C@@H](O)[C@@H](O)[C@@H]2[C@@H]3C(=O)N(c4cccc(Oc5ccccc5)c4)C(=O)[C@@H]3CC[C@H]12`, the composite z-score in assay [1] is -0.441; in assay [2], 0.192; in [3] it was -0.187; in assay [4], 0.221; in [5], 0.615; in [6], 0.855. Also, the results for the composite z-score in [7], in [9] and in [10] were 0.234, 0.0755 and -0.0645, respectively. Besides, the z-score in [8] is -0.0124 (inactive).
As to `O=C(NN=C1C[C@@H](O)[C@@H](O)[C@@H]2[C@@H]3C(=O)N(C4CCCCC4)C(=O)[C@@H]3CC[C@H]12)OCc1ccccc1`, the composite z-score was 1.01 in [1]; 0.553 in assay [2]; 0.0679 in assay [3]; 0.0977 in assay [4]; 1.1 in assay [5]; -0.131 in [6]. The composite z-score in assay [7] was -0.287; in assay [9], 0.324; in [10] it was -0.558. Moreover, the z-score in [8] is -0.242 (inactive).

For the origin of these results see PubChem BioAssay.
